{"source": "PubChem BioAssay (NCI)", "note": "Compounds without any hit were thinned out: in the full panel of roughly 83,000, 20% have a hit.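 Interpretation: 100, growth as untreated; towards 0, rising growth inhibition; 0, no net growth; 0 to -100, cell death. Compounds scoring below 10 were considered active.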 Values without a mark were called inactive. Activity calls are given as the source filed them.", "data": [{"test_system": "786-0 renal", "test": "NCI-60 one-dose screen, 48 h (100 = growth as untreated, 0 = no growth, -100 = all killed)", "settings": "10 µM unless noted", "values": [{"smiles": "COc1cc2oc(-c3cccc(NC(=O)c4cc(N)ccc4Cl)c3)cc(=O)c2c(OC)c1OC", "growth": "85.2%"}, {"smiles": "CC(C)(C)n1cc(-c2ccnc(NCCCNS(=O)(=O)c3cccc(F)c3)n2)c(-c2ccc(Cl)c(O)c2)n1", "growth": "99.7%"}, {"smiles": "COc1cccc2cc(-c3cc4ccccc4[nH]3)/c(=N\\NC(=O)c3ccc(Cl)cc3)oc12", "growth": "48.5%"}, {"smiles": "Nc1nc(Nc2ccccc2SSc2ccccc2Nc2nc(N)nc(-c3ccc4ccccc4c3)n2)nc(-c2ccc3ccccc3c2)n1", "growth": "82.6%"}, {"smiles": "O=C(CN1CCN(c2cc(=O)n(-c3ccccc3)c3ccccc23)CC1)Nc1nc(-c2ccccc2)cs1", "growth": "89.3%"}, {"smiles": "CC(Nc1c(C#N)cnc2ccc(-c3cnc(N)nc3)cc12)c1ccccc1", "note": "(centres undefined)", "growth": "12.2%"}, {"smiles": "CC(=O)Nc1cccc(Nc2nc(N[C@H](C)c3ccccc3)c3ccccc3n2)c1", "growth": "54.9%"}, {"smiles": "CNC1CCc2c(sc(NC(=O)c3ccc(C(C)(C)C)cc3)c2C(N)=O)C1", "note": "(centres undefined)", "growth": "24.9%"}, {"smiles": "COc1cc(OC)cc(C(=O)Nc2cccc(C#Cc3cccc4[nH]nc(N)c34)c2)c1", "growth": "46.5%"}, {"smiles": "COc1c(N2CC3CCCNC3C2)c(F)cc2c(=O)c(C(=O)N/N=C/c3ccccc3)cn(C3CC3)c12", "note": "(centres undefined)", "growth": "66.6%"}, {"smiles": "COc1ccccc1-n1cc(C#N)c(N)c1C(=O)c1ccc(Br)cc1", "growth": "91.9%"}, {"smiles": "Nc1nc(-c2cccc([N+](=O)[O-])c2)c(N=Nc2ccccc2)s1", "growth": "59.7%"}, {"smiles": "COc1ccc(-c2nc3ccc(-c4nnc(SCC(=O)Nc5ccc(C(=O)/C=C/c6ccc(Cl)cc6)cc5)o4)cc3[nH]2)cc1", "growth": "99.1%"}, {"smiles": "CCCCCCCn1cc2c(NCCc3ccccc3)ncnc2n1", "growth": "99.5%"}, {"smiles": "COc1ccc(-c2nc3cc(Cl)c(Cl)cc3n2CC(=O)N=Nc2c(O)[nH]c3ccc(OC)cc23)cc1", "growth": "82.5%"}, {"smiles": "CN1CCN(Cc2ccc(NC(=O)c3cncc(C#Cc4cnn5cccnc45)c3)cc2C(F)(F)F)CC1", "growth": "27.1%"}, {"smiles": "Cc1cc(C)c(N2C(=O)CC(Nc3ccc(Cl)cc3Cl)C2=O)c(C)c1", "note": "(centres undefined)", "growth": "102%"}, {"smiles": "CC(=O)Nc1cccc(Nc2nc(N[C@@H](C)c3ccccc3)c3ccccc3n2)c1", "growth": "3.67% (active)"}, {"smiles": "COc1cc(-c2nn(C(C)(C)C)cc2-c2ccnc(NCCCNS(=O)(=O)c3cccc(F)c3)n2)ccc1Cl", "growth": "69.7%"}, {"smiles": "NC(=O)c1cccc(-n2ccc3cc(NC(=O)Nc4ccc(N5CCOCC5)c(C(F)(F)F)c4)ccc32)n1", "growth": "-41.8% (active)"}, {"smiles": "O=S(=O)(Nc1cccc2ccccc12)c1ccc(-c2cnc(C3CC3)o2)cc1", "growth": "50.2%"}, {"smiles": "CCOC(=O)c1c(N)c(C#N)cn1-c1cc(OC)c(OC)c(OC)c1", "growth": "103%"}, {"smiles": "COc1ccc([C@H]2c3[nH]c4ccccc4c3C[C@H]3C(=O)N(C4CCN(Cc5c(Cl)cccc5Cl)CC4)CC(=O)N23)c(OC)c1", "growth": "101%"}, {"smiles": "COc1ccc2c(c1)c(-c1cc(N)n3nc(-c4cn(C)c5ccc(OC)cc45)cc3n1)cn2C", "growth": "91.9%"}, {"smiles": "COc1cc2c(cc1OC)C(Sc1ccc(C)cc1)c1c(nc(N)c(C#N)c1N)O2", "note": "(centres undefined)", "growth": "-78.9% (active)"}, {"smiles": "C[C@@H](Nc1c(C#N)cnc2ccc(-c3cnc(Cl)c(NS(C)(=O)=O)c3)cc12)c1ccccc1", "growth": "4.25% (active)"}, {"smiles": "Cc1ccc(NC(=O)N[C@@H](Cc2cc(F)cc(F)c2)C(=O)NC2C(=O)N3C[C@H](O)C[C@H]3C(=O)N3CCCC[C@H]3C(=O)N[C@@H](CO)C(=O)N3C[C@H](C)C[C@H]3C(=O)O[C@H]2C)c(F)c1", "note": "(some centres undefined)", "growth": "93.6%"}, {"smiles": "O=C(NCc1ncc[nH]1)c1ccc(-c2nc3ccc4[nH]ncc4c3c3c2CCCC3)cc1", "growth": "25.4%"}, {"smiles": "CCO/C=N/C1=C(C#N)C(c2ccc(F)cc2)c2sc3c(C)cccc3c2O1", "note": "(centres undefined)", "growth": "20.2%"}, {"smiles": "c1cn2c(ccc3nc(-c4cn[nH]c4)c4c(c32)CCCC4)n1", "growth": "55.3%"}, {"smiles": "O=c1[nH]c2ccccc2cc1CSc1ccccc1Nc1nccc(-c2ccc(Cl)cc2)n1", "growth": "101%"}, {"smiles": "Cn1ccnc1C(=O)/C=C/c1ccc(NC(=O)c2c(F)c(F)c(F)c(F)c2F)cc1", "growth": "101%"}, {"smiles": "Cc1noc(C)c1CSc1nc2ccccc2n1-c1ccccc1", "growth": "82.6%"}, {"smiles": "Cn1cc(CNc2nc3ccc(OC/C(=C/F)CN)cc3o2)ccc1=O", "growth": "92.4%"}, {"smiles": "CC(C)(C)CC(C)(C)n1nnnc1C(Nc1nccs1)c1cc2cccc3ccc4cccc1c4c32", "note": "(centres undefined)", "growth": "102%"}, {"smiles": "COc1ccc(/C(N)=N/C(N)=N/c2nc3ccccc3s2)cc1", "growth": "79%"}, {"smiles": "COc1ccc(-c2nn(-c3ccc(S(C)(=O)=O)cc3)cc2/C=N/O)cc1", "growth": "105%"}, {"smiles": "CCOc1cccc(-c2nc3sccn3c2-c2ccnc(S(C)(=O)=O)n2)c1", "growth": "103%"}, {"smiles": "O=C(c1ccc(Cl)cc1)C1[C@H](c2ccc(Cl)cc2)[C@@H](c2ccccc2)NC12C(=O)Nc1ccccc12", "note": "(some centres undefined)", "growth": "64.2%"}]}]}
